“And” between values parts separate entries of the source, which are not always exact repeats. Equal values may be shown once. Inconclusive results are not listed. The source made the active and inactive calls. Unless noted, the call rests on the fitted dose curve; in most records, active means well fitted curve in the direction sought with a large enough effect; inconclusive means small, poorly fitted or top-dose-only effect, or another doubt; inactive means no such curve, though single readings can be large; an effect the other way counts as inactive or inconclusive.
System: not listed separately
Experiment: qHTS for Activators of Parkin Expression: LOPAC Validation Assay (FLuc Reporter) (AID 720573;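 further: 0% = DMSO and 100% = positive control compounds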)
Conditions: Cell line, PRKN promoter firefly luciferase reporter, vehicle wells = 0, positive control = 100%; series mostly up to 46.1 µM; activation: at the top concentration
How it was run: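 Neuronal cell line stably carrying FLuc/NLuc coincidence reporter under Parkin promoter; cells plated 24 h, then compounds added in 7-point dose response for 24 h at 37 C. FLuc luminescence read; normalized to DMSO and positive control (100%).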

| SMILES | activation |
| --- | --- |
| C[C@]12CCC(=O)C=C1CC[C@@H]1[C@@H]2C(=O)C[C@@]2(C)[C@H]1CC[C@]2(O)C(=O)CO | -9.74% (inactive) |
| CNCCC(Oc1ccccc1OC)c1ccccc1 (stereo not drawn) | 0.909% (inactive) |
| CC(=O)[C@]1(O)Cc2c(O)c3c(c(O)c2[C@@H](O[C@H]2C[C@H](N)[C@H](O)[C@H](C)O2)C1)C(=O)c1ccccc1C3=O | -47.5% (inactive) |
| CC(C)(C)c1ccc(C(=O)CCCN2CCC(OC(c3ccccc3)c3ccccc3)CC2)cc1 | -9.19% (inactive) |
| CC(C)NNC(=O)c1ccncc1 | -7.17% (inactive) |
| CCN(CC)CCCN(c1ccccc1)C1Cc2ccccc2C1 | -14.2% (inactive) |
| CC(C(=O)O)c1ccc(CC2CCCC2=O)cc1 (stereo not drawn) | -6.91% (inactive) |
| OC(CCN1CCCCC1)(c1ccccc1)C1CCCCC1 (stereo not drawn) | -7.17% (inactive) |
| FC(F)(F)c1ccccc1-n1ccnc1 | -6.87% (inactive) |
| CN1C[C@H](C(=O)N[C@]2(C)O[C@@]3(O)[C@@H]4CCCN4C(=O)[C@H](Cc4ccccc4)N3C2=O)C[C@@H]2c3cccc4[nH]cc(c34)C[C@H]21 | -14.8% (inactive) |
| CN1CCN(C2=Nc3ccccc3Oc3ccc(Cl)cc32)CC1 | -12.7% (inactive) |
| C[C@]12C=CC(=O)C=C1CC[C@H]1[C@@H]3C[C@@H](O)[C@](O)(C(=O)CO)[C@@]3(C)C[C@H](O)[C@@]12F | -2.21% (inactive) |
| CC1=C(C)C(=O)C(CCCCC#CCCCC#CCO)=C(C)C1=O | -12.4% (inactive) |
| CCCCNC(=O)NS(=O)(=O)c1ccc(C)cc1 | -2.11% (inactive) |
| CCC(=O)c1ccc2c(c1)N(CCCN(C)C)c1ccccc1S2 | -18.6% (inactive) |
| CNCCCN1c2ccccc2CCc2ccccc21 | -11.4% (inactive) |
| OCCN1CCN(CCCN2c3ccccc3C=Cc3ccccc32)CC1 | -7.54% (inactive) |
| Cc1ccc(/C(=C\CN2CCCC2)c2ccccn2)cc1 | -3.49% (inactive) |
| CCN(CC)CCNC(=O)c1cc(S(C)(=O)=O)ccc1OC | -5.62% (inactive) |
| Cc1ccc(Cl)c(Nc2ccccc2C(=O)O)c1Cl | -15.8% (inactive) |
| CCCN(CCC)CCc1cccc2c1CC(=O)N2 | -3.29% (inactive) |
| CN(C)CCN(Cc1cccs1)c1ccccn1 | 14.7% (inactive) |
| CCN1CCc2nc(N)oc2CC1 | 0.854% (inactive) |
| C[n+]1cc2c3c(ccc2c2ccc4cc5c(cc4c21)OCO5)OCO3 | -48.9% (inactive) |
| Nc1c2c(nc3ccccc13)CCCC2O (stereo not drawn) | 0.754% (inactive) |
| CN(C)CCCN1c2ccccc2Sc2ccccc21 | -7.51% (inactive) |
| COc1ccc(CCN(C)CCCC(C#N)(c2cc(OC)c(OC)c(OC)c2)C(C)C)cc1OC (stereo not drawn) | -30.1% (inactive) |
| CCn1ccnc1CC1COc2ccccc2O1 (stereo not drawn) | 11.7% (inactive) |
| C[N+](C)(C)CCOC(N)=O | 4.17% (inactive) |
| CC(N=C(NC#N)Nc1ccncc1)C(C)(C)C (stereo not drawn) | -8.52% (inactive) |

System: not listed separately
Experiment: qHTS assay for small molecule agonists of the antioxidant response element (ARE) signaling pathway measured by Nrf2-dependant transcriptional activity (AID 720636; active means well fitted curve in the direction sought with a large enough effect in the repeat runs; an effect the other way counts as inactive or inconclusive;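 further: HepG2 cells with an ARE-driven luciferase reporter; % of control where 0% means no effect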)
Conditions: ARE-luc HepG2, Nrf2 luciferase reporter, 16 h; series mostly up to 92.4 µM; activation: at the top concentration
How it was run: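 We exposed ARE-luc HepG2 cells, seeded in assay medium with 1% dialyzed FBS and allowed 6 hr to adhere, to test compounds overnight (16 hr, 37 C) before measuring luciferase with ONE-Glo.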

| SMILES | activation | outcome |
| --- | --- | --- |
| C[C@]12CCC(=O)C=C1CC[C@@H]1[C@@H]2C(=O)C[C@@]2(C)[C@H]1CC[C@]2(O)C(=O)CO | 0.278% (inactive) | – |
| C[C@]12C=CC(=O)C=C1CC[C@H]1[C@@H]3C[C@@H](O)[C@](O)(C(=O)CO)[C@@]3(C)C[C@H](O)[C@@]12F | -0.0151% (inactive) | – |
| CCCCNC(=O)NS(=O)(=O)c1ccc(C)cc1 | – | inactive |

System: not listed separately
Experiment: qHTS assay for small molecule agonists of the antioxidant response element (ARE) signaling pathway measured by Nrf2-dependant transcriptional activity - cell viability counter screen (AID 720653; active means well fitted curve in the direction sought with a large enough effect in the repeat runs; an effect the other way counts as inactive or inconclusive; further: on the % scale 0 is the no-effect control and ±100 the full control effect)
Conditions: ARE-bla HepG2 viability, CellTiter-Glo ATP luminescence, 16 h; max response: active compounds read low
How it was run: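 Cytotoxicity counter screen: intracellular ATP quantified by CellTiter-Glo luminescence in the same ARE-bla HepG2 plates, after 16 h compound exposure and a 2 h beta-lactamase substrate step.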

| SMILES | max response |
| --- | --- |
| C[C@]12CCC(=O)C=C1CC[C@@H]1[C@@H]2C(=O)C[C@@]2(C)[C@H]1CC[C@]2(O)C(=O)CO | -5.48% (inactive) |
| C[C@]12C=CC(=O)C=C1CC[C@H]1[C@@H]3C[C@@H](O)[C@](O)(C(=O)CO)[C@@]3(C)C[C@H](O)[C@@]12F | -0.0511% (inactive) |
| CCCCNC(=O)NS(=O)(=O)c1ccc(C)cc1 | 6.42% (inactive) and -5.96% (inactive) |

Molecular target: Hexokinase-4 (Homo sapiens) + Glucokinase regulatory protein (Homo sapiens) (UniProt P35557+Q14397)
Experiment: qHTS assay for inhibitors of recombinant human GCK-GKRP interaction: Diaphorase-coupled assay (AID 743205)
Conditions: G6PDH/diaphorase resorufin fluorescence; series mostly up to 57.5 µM; activity change, positive = activation: at the top concentration
How it was run: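 GST-GCK (10 nM) with FLAG-GKRP (10 nM), 5 mM glucose and 0.4 mM ATP in pH 7.6 Hepes; compounds preincubated 20 min with substrate. G6PDH/diaphorase coupling converts resazurin to resorufin, read kinetically (ex 525/em 590 nm) for 30 min.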

Chain of Hexokinase-4 (Homo sapiens) + Glucokinase regulatory protein (Homo sapiens) (P35557 whole entry, looked up): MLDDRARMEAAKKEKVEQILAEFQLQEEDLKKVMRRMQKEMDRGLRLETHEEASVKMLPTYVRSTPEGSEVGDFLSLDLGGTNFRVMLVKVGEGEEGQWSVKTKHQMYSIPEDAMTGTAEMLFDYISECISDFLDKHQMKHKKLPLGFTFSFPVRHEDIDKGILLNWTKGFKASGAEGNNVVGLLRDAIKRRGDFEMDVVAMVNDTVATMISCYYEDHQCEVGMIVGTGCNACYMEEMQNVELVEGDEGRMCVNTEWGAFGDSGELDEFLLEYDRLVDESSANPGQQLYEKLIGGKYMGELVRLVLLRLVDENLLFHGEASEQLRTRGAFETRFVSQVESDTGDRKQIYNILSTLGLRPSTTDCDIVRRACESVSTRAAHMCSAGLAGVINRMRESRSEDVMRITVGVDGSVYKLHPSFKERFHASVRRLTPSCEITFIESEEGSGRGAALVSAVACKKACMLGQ
Chain of Hexokinase-4 (Homo sapiens) + Glucokinase regulatory protein (Homo sapiens) (Q14397 whole entry, looked up): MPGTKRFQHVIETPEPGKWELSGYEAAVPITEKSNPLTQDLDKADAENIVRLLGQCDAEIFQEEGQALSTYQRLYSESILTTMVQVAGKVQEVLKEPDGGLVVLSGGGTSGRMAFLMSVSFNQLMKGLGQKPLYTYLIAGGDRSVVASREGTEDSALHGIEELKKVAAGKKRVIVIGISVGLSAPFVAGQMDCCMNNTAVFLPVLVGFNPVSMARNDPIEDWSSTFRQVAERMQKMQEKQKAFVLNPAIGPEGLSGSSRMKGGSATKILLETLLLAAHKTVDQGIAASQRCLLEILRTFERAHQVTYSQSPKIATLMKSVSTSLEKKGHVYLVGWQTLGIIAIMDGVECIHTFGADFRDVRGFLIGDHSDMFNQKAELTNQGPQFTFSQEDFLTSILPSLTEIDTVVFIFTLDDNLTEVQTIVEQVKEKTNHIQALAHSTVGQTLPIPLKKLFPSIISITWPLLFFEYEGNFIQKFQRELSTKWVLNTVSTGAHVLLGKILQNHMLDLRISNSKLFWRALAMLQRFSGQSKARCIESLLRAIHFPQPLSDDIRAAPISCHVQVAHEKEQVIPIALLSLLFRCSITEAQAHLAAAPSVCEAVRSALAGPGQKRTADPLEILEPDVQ

| SMILES | activity change, positive = activation |
| --- | --- |
| C[C@]12CCC(=O)C=C1CC[C@@H]1[C@@H]2C(=O)C[C@@]2(C)[C@H]1CC[C@]2(O)C(=O)CO | 0.175% (inactive) |
| CNCCC(Oc1ccccc1OC)c1ccccc1 (stereo not drawn) | -0.494% (inactive) |
| CC(=O)[C@]1(O)Cc2c(O)c3c(c(O)c2[C@@H](O[C@H]2C[C@H](N)[C@H](O)[C@H](C)O2)C1)C(=O)c1ccccc1C3=O | -35.5% (inactive) |
| CC(C)(C)c1ccc(C(=O)CCCN2CCC(OC(c3ccccc3)c3ccccc3)CC2)cc1 | -4.39% (inactive) |
| c1ccc2c(c1)CCCC2C1=NCCN1 (stereo not drawn) | -5.73% (inactive) |
| C(=C\c1ccccc1)/CN1CCN(C(c2ccccc2)c2ccccc2)CC1 | -1.4% (inactive) |
| CC(C)NNC(=O)c1ccncc1 | -0.101% (inactive) |
| CCN(CC)CCCN(c1ccccc1)C1Cc2ccccc2C1 | -6.92% (inactive) |
| CC(C(=O)O)c1ccc(CC2CCCC2=O)cc1 (stereo not drawn) | -1.93% (inactive) |
| OC(CCN1CCCCC1)(c1ccccc1)C1CCCCC1 (stereo not drawn) | -0.545% (inactive) |
| FC(F)(F)c1ccccc1-n1ccnc1 | -1.5% (inactive) |
| CN1C[C@H](C(=O)N[C@]2(C)O[C@@]3(O)[C@@H]4CCCN4C(=O)[C@H](Cc4ccccc4)N3C2=O)C[C@@H]2c3cccc4[nH]cc(c34)C[C@H]21 | -19.1% (inactive) |
| CN1CCN(C2=Nc3ccccc3Oc3ccc(Cl)cc32)CC1 | -4.64% (inactive) |
| C[C@]12C=CC(=O)C=C1CC[C@H]1[C@@H]3C[C@@H](O)[C@](O)(C(=O)CO)[C@@]3(C)C[C@H](O)[C@@]12F | -4.91% (inactive) |
| Cc1ccc(=O)n(-c2ccccc2)c1 | 1.69% (inactive) |
| CC1=C(C)C(=O)C(CCCCC#CCCCC#CCO)=C(C)C1=O | -41.3% (inactive) |

| SMILES | activity change, positive = activation |
| --- | --- |
| CCCCNC(=O)NS(=O)(=O)c1ccc(C)cc1 | -0.0205% (inactive) |
| CCC(=O)c1ccc2c(c1)N(CCCN(C)C)c1ccccc1S2 | 2.1% (inactive) |
| OCCN1CCN(CCCN2c3ccccc3C=Cc3ccccc32)CC1 | -6.17% (inactive) |
| CCc1cccc(N(C)C(N)=Nc2cccc3ccccc23)c1 | -9.73% (inactive) |
| CCN(CC)CCNC(=O)c1cc(S(C)(=O)=O)ccc1OC | -3.44% (inactive) |
| Cc1ccc(Cl)c(Nc2ccccc2C(=O)O)c1Cl | 1.17% (inactive) |
| CCCN(CCC)CCc1cccc2c1CC(=O)N2 | -9.21% (inactive) |
| CN(C)CCN(Cc1cccs1)c1ccccn1 | -3.72% (inactive) |
| CCN1CCc2nc(N)oc2CC1 | -4.4% (inactive) |
| C[n+]1cc2c3c(ccc2c2ccc4cc5c(cc4c21)OCO5)OCO3 | -62% (inactive) |
| Nc1c2c(nc3ccccc13)CCCC2O (stereo not drawn) | 0.428% (inactive) |
| CN(C)CCCN1c2ccccc2Sc2ccccc21 | -4.9% (inactive) |
| COc1ccc(CCN(C)CCCC(C#N)(c2cc(OC)c(OC)c(OC)c2)C(C)C)cc1OC (stereo not drawn) | -2.7% (inactive) |
| CCn1ccnc1CC1COc2ccccc2O1 (stereo not drawn) | -2.97% (inactive) |
| C[N+](C)(C)CCOC(N)=O | -4.74% (inactive) |
| CC(N=C(NC#N)Nc1ccncc1)C(C)(C)C (stereo not drawn) | -0.592% (inactive) |
